# Screening data as filed in PubChem BioAssay.
# TEAD-YAP inh = TEAD-YAP interaction inhibition; AID 1259422; inhibition, % at 9.12 µM; 640,000 tested, 1.4% active; HEK-TIYL cells, TEAD-Gal4/YAP UAS-luciferase luminescence; in the data active = inhibition above about 32%;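 note: 0% = median of test compound wells and 100% = reference inhibitor wells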
# MITF primary = inhibitors of human MITF; inhibition, % at 2.6 µM; O75030; 650,000 tested, 0.91% active; AlphaScreen MITF homodimerization, bead proximity signal; in the data active = inhibition above about 50%;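 note: 0% = vehicle wells with protein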
# Target sequence (O75030 whole entry, looked up): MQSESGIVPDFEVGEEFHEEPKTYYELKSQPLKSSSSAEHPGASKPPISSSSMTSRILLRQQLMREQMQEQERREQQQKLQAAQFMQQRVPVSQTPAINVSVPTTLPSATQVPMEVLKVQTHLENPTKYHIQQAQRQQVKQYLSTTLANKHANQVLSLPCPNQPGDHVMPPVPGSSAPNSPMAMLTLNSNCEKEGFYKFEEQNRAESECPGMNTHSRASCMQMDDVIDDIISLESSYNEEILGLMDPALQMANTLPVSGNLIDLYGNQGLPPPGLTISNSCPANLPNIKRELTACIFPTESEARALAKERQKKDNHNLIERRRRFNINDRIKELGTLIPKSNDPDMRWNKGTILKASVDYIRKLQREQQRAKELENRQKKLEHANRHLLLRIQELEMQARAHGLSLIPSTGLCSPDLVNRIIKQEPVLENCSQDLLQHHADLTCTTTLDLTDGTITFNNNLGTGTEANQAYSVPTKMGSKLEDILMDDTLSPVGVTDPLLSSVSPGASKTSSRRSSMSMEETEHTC
# FBW7 activator = activators of human E3 ligase FBW7; Q969H0; AlphaScreen FBW7–phospho-cyclin E peptide binding, activator screen; normalized activity (activation), % at 26.1 µM; 650,000 tested, 0.13% active; in the data active = normalized activity above about 1.9%;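 note: purified mutant Fbw7 with reduced substrate affinity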
# GPR151 ag = activators of human GPR151 | PathHunter beta-arrestin GPR151 cells, luminescence | activation, % at 11.2 µM | 650,000 tested, 1% active | AID 1508602; in the data active = activation above about 4.9%;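 note: 0% = median of compound wells and 100% = cells with positive control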
# Numbers without * were called inactive; / = no result given. Only some compounds are listed: those with a hit (about 3.5% of all), similar ones and a draw of the others.
SMILES,TEAD-YAP inh,MITF primary,FBW7 activator,GPR151 ag
CCOC(=O)CSc1ccc(C(=O)NC2CCN(C(=O)OCC)CC2)cc1[N+](=O)[O-],3,-5,0,0
COCCN(C(=O)Nc1cccc(F)c1)C1CCN(c2nccc(OC)n2)CC1,6,5,0,1
CCN(CC)C(=O)C1CCCN(c2nc(NCCN(C(C)C)C(C)C)c3ncn(C(C)C)c3n2)C1 (stereo unspecified),11,-6,0,2
CC(C)(C)CC(C)(C)c1ccc(OCC(=O)NNC(=O)c2ccc(Cl)cc2Cl)cc1,10,-5,0,0
Cc1nc2ccccc2n1CC(O)COc1ccc2ccccc2c1Br (stereo unspecified),45*,6,0,-1
Cc1cc(C)c(C(=O)/C=C/c2ccccn2)c(=O)[nH]1,77*,12,0,-2
CC1=C(C(=O)OCCc2ccccc2)C(c2ccccc2F)C2=C(CC(c3cccs3)CC2=O)N1 (stereo unspecified),-9,2,0,-1
CCCN(CCC)CC(O)COc1ccc(C(C)C)c(C)c1 (stereo unspecified),2,12,0,2
COc1cc(NC(=S)NC(=O)/C=C/c2ccco2)ccc1NC(=O)c1ccco1,49*,29,1,3
O=C(Cc1ccc2c(c1)OCO2)Nc1cc(Nc2ccccc2-c2ncn[nH]2)c(Cl)cn1,64*,13,1,0
COC(=O)C1=C(C(=O)OC)SC(=C2C(=S)C(C)(C)N(C)c3ccc(C)cc32)S1,6,52*,0,0
O=C(O)C1Nc2c(Cl)cc(Cl)c(Cl)c2C2C=CCC12 (stereo unspecified),9,58*,1,-1
CC1(C)CC(N2CCCC2)=CC(=[N+]2CCCC2)C1,52*,0,0,1
Cc1nc(C)c(-c2csc(Nc3cccc(O)c3)n2)s1,35*,10,0,-1
CC(=O)c1cccc(-c2cnc3ccc(N[C@H](CO)C(C)C)nn23)c1,24,20,0,1
CSc1ccc(C2C(C#N)=C(N)OC3=C2C(=O)CCC3)cc1 (stereo unspecified),-6,-5,0,-1
COc1ccc(C2Nc3ccccc3NC3=C2C(=O)NC3)cc1 (stereo unspecified),-61,9,0,-2
C[C@@H]1NC(=O)[C@@H]2C[C@H](NC(=O)c3ccc(F)cc3)CN2C1=O,-22,5,1,-1
CC1=NN(c2nc3ccccc3s2)C(=O)/C1=C(\C)N(C)C,43*,5,0,-10
COCCOC(=O)C1=C(C)NC2=C(C(=O)CC(c3ccccc3)C2)C1c1ccc(OCc2ccccc2)cc1 (stereo unspecified),-10,9,3.4*,0
O=C1CC(C(=O)Nc2ccc(-c3cn[nH]c3)cc2)Cc2ccccc21 (stereo unspecified),34*,-8,0,0
O=C(CCl)Nc1ccc(OC(F)(F)F)cc1,34*,6,0,0
COc1ccc(C(=O)/C=C\c2cccs2)cc1OC,-7,11,0,0
O=c1[nH]c(=S)n(Cc2ccco2)c(O)c1/C=C1\C=CC=N1,-3,101*,-1,1
Cc1ccc(Nc2nc(N)nc(CSc3nnc(N)s3)n2)cc1,-49,-1,0,0
SMILES,TEAD-YAP inh,MITF primary,FBW7 activator,GPR151 ag
COc1ccc(S(=O)(=O)Oc2c(C=O)cccc2OC)cc1,46*,-7,0,0
O=c1c2ccccc2nc2cc(-c3ccc(F)cc3)c(-c3ccc(F)cc3)nn12,0,8,0,1
Oc1ccc(Cl)cc1CNc1nc2ccccc2[nH]1,-16,-4,0,2
C#CCOC1(c2ccccc2)OC(=O)c2ccccc21 (stereo unspecified),1,-1,0,0
COc1c(C)cc(C(=O)C2CCCN(S(=O)(=O)c3cccs3)C2)cc1C (stereo unspecified),52*,-4,0,0
Cc1ccccc1OCC(=O)Nc1ccccn1,42*,1,0,-6
COc1ccc(COC(=O)C2=C(C)NC(=O)NC2c2ccc(C)cc2)cc1 (stereo unspecified),22,-8,0,-1
COc1cc(C(=O)N2CCN(C(=O)c3ccccc3)CC2)cc(OC)c1OC,-7,2,0,0
CN1CCN(c2ncn(-c3ccc(Nc4nccc(-c5cc(F)cc(N(C)C)c5)n4)cc3)n2)CC1,35*,2,0,0
O=C(Nc1ccc2oc(-c3ccc(-c4ccccc4)cc3)nc2c1)c1ccco1,-3,3,2.5*,-1
CSCC(=O)N1CCC2(CC1)CC2C(=O)NCc1ccccc1C(F)(F)F (stereo unspecified),-1,15,0,1
CC(=O)c1cc2c(cc1NS(=O)(=O)c1ccc(C)cc1)OCCO2,37*,11,0,0
Cc1cc(Sc2nc3c(C)cccn3c(=O)c2C=O)ncn1,-2,-1,1.9*,0
CCOC(=O)c1csc2c1CCC/C2=N\O,48*,-3,0,-2
O=S(=O)(Nc1cccc(-c2ccc3nncn3n2)c1)c1cccc(C(F)(F)F)c1,-8,16,0,-1
CCCn1cc(-c2ccc(Nc3nccc(-c4cncc(N5CCOCC5)c4)n3)cc2)cn1,47*,7,0,1
CC(=O)c1ccc(NC(=O)Cn2cc(S(=O)(=O)Cc3ccccc3)c3ccccc32)cc1,-7,-5,0,3
CC(C)N(CCNc1nc(NCCCN2CCCC2=O)nc2c1ncn2-c1ccsc1)C(C)C,7,5,0,1
CCCC(=O)Nc1sc2c(c1C(N)=O)CCN(C(=O)OCC)C2,51*,1,0,-1
Cc1ccc(S(=O)(=O)Nc2cccc(C(=O)NCc3cccnc3)c2)cc1,58*,17,0,0
CCOC(=O)C1CCN(C(=O)C(Cc2ccccc2)NS(=O)(=O)c2ccc(Br)cc2)CC1 (stereo unspecified),10,10,0,-1
COc1ccc(-n2c(SCC(=O)NCc3cccs3)nnc2-c2cccnc2)cc1,2,5,0,0
CCc1ccc(C2=NC(c3ccc(SC)cc3)NC(c3ccccc3O)C2)cc1 (stereo unspecified),-63,8,0,1
CC(C)NC(=O)c1cc(-c2ccc(O)cc2)on1,43*,2,1,-2
COc1ccc(-c2nnc(Sc3ccc([N+](=O)[O-])cn3)n2-c2ccccc2)cc1OC,55*,15,0,-2
SMILES,TEAD-YAP inh,MITF primary,FBW7 activator,GPR151 ag
CC(C)(C)c1ccc(-c2ccc(OCCN3CCCC3=O)nc2)cc1,52*,7,0,1
CNCC#CCOc1ccc(OC)cc1,-5,41,1,1
Cc1ccc(OCCCN2CCCC2)c([N+](=O)[O-])c1,0,38,0,0
COc1ccc(-c2nsc3c(N4CCCC4)ncnc23)cc1,65*,-16,0,1
Cc1ccc2oc(=O)cc(CSc3nc(C)cc(C)c3C#N)c2c1,51*,-7,0,-2
Cn1c(/C=C/c2cccc(Oc3ccccc3)c2)c([N+](=O)[O-])c(=O)n(C)c1=O,45*,5,0,1
COc1ccc(/C=C/C(=O)Nc2ccc(OC(C)C)cc2)cc1,-23,-1,0,2
O=C(O)Cc1nc(-c2cccnc2)sc1-c1ccc(Cl)cc1,5,3,0,0
